Measurements from PubChem BioAssay.
“And” between values parts separate entries of the source, which are not always exact repeats. Equal entries are not always repeated. Results filed as inconclusive are left out. The source made the active and inactive calls. Unless noted, no cut-off is given here; in the data, nearly all actives have AC50 up to about 26 µM.

Key:
[1] = viability loss in pontine glioma line – cell-based, SU-DIPG-XVII, MIPE5.0, CellTiter-Glo, qHTS, dose response (AID 1347060); details: CellTiter-Glo ATP luminescence;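 for AC50: cells exposed to compound for 48 hours before viability readout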
[2] = viability loss in pontine glioma line – cell-based, SU-DIPG-XIII, MIPE4.0, CellTiter-Glo, qHTS, dose response (AID 1347061; cut-off not given, nearly all actives have AC50 up to about 37 µM;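 note: cells exposed to compound for 48 hours before readout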); details: CellTiter-Glo ATP luminescence
[3] = viability loss in pontine glioma line – cell-based, JHH-DIPG-1, MIPE4.0, CellTiter-Glo, qHTS, dose response (AID 1347062; cut-off not given, nearly all actives have AC50 up to about 27 µM;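 for AC50: cells exposed to compound for two days before readout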); details: JHH-DIPG-1 viability, CellTiter-Glo ATP luminescence
[4] = viability loss in pontine glioma line – cell-based, SU-DIPG-IV, MIPE4.0, CellTiter-Glo, qHTS, dose response (AID 1347063; cut-off not given, nearly all actives have AC50 up to about 30 µM;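 note: compound exposure lasted 48 hours before the viability readout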); details: CellTiter-Glo ATP luminescence
[5] = viability loss in pontine glioma line – cell-based, SU-DIPG-XIII, MIPE5.0, CellTiter-Glo, qHTS, dose response (AID 1347064; cut-off not given, nearly all actives have AC50 up to about 23 µM;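 for AC50: cells exposed to compound for 48 hours before the viability read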); details: CellTiter-Glo ATP luminescence
[6] = viability loss in pontine glioma line – cell-based, SU-DIPG-XXV, MIPE5.0, CellTiter-Glo, qHTS, dose response (AID 1347065); details: CellTiter-Glo ATP luminescence;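 note: cells exposed to compound for 48 hours before ATP readout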
[7] = growth inhibition of DIPG cells – cell-based, MIPE4.0 library, CellTiter-Glo luminescence, qHTS (AID 1347066; cut-off not given, nearly all actives have AC50 up to about 30 µM;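 note: cells exposed to compound for 48 hours before readout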); details: SU-DIPG-VI viability, CellTiter-Glo ATP luminescence
[8] = JHH-DIPG-1 glioma cell viability, MIPE5.0 library, CellTiter-Glo luminescence, qHTS (AID 1347067); details: JHH-DIPG-1 glioma viability, CellTiter-Glo ATP luminescence;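 note: cells exposed to compound for 48 hours before readout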
[9] = viability loss with induced miR-34 in A549 – imaging, A549 dox-inducible miR-34, nuclei and caspase counts, primary screen (AID 1347080;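 active = compounds whose cell count with miR-34 switched on is under 0.7 times the count with it off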); details: A549 miR-34 inducible, Hoechst nuclei count, 48 h
[10] = MELAS cybrid and Rieske KO viability enhancers – cell-based, MELAS cybrids, Rieske KO mouse fibroblasts, CellTiter-Glo, primary screen (AID 1508586;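 active = mean z-score across replicates of 1.96 or higher in either the MELAS or the Rieske mutant cell line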;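 note: z relative to plate mean and SD of compound and empty wells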); details: low glucose
[11] = growth inhibition of DIPG cells – cell-based, MIPE5.0 library, qHTS (AID 1347068; cut-off not given, nearly all actives have IC50 up to about 30 µM;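 note: cells exposed to compound for 48 hours before viability readout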); details: SU-DIPG-XXV viability
[12] = stronger effect = lower value, cell number ratio, induced over uninduced
[13] = measured here: relative caspase fold change +Dox/-Dox
[14] = measured here: total cells with miR-34 induction, stronger effect = lower value
[15] = measured here: total cells without miR-34 induction
[16] = MELAS cybrid survival, CellTiter-Glo 48 h, stronger effect = higher value
[17] = Rieske KO mouse fibroblast survival, CellTiter-Glo 72 h

CCCCCCCN(CC)CCCC(O)c1ccc(NS(C)(=O)=O)cc1 (stereo unspecified)
inactive: outcome [1] | outcome [2] | outcome [3] | outcome [4] | outcome [5] | outcome [6] | outcome [7] | outcome [8] | fold change [9, 12] 0.916 | z-score [10, 16] -0.187 and 0.657
0.577: fold change [9, 13]
0.0673 and -0.0365: z-score [10, 17]
8450: cell count [9, 15]
7740: cell count [9, 14]

CC(C)n1nc(-c2cc3cc(O)ccc3[nH]2)c2c(N)ncnc21
1820: cell count [9, 15]
1620: cell count [9, 14]
inactive: fold change [9, 12] 0.892
-2.66: z-score [10, 17]
active: AC50 [1] 2.63 µM | AC50 [2] 18.7 µM | AC50 [3] 9.35 µM | AC50 [4] 0.148 µM | AC50 [5] 1.66 µM | AC50 [6] 0.742 µM | AC50 [7] 20.9 µM | AC50 [8] 2.63 µM | z-score [10, 16] 5.6
1.11: fold change [9, 13]

Cc1cc(Nc2ncc3c(n2)N(C)C(=O)N(c2cc(NC(=O)c4cccc(C(F)(F)F)c4)ccc2C)C3)n(C)n1
active: AC50 [1] 0.118 µM | AC50 [2] 1.48 µM | AC50 [3] 0.418 µM | AC50 [4] 0.209 µM | AC50 [5] 0.105 µM | AC50 [6] 0.059 µM | AC50 [8] 0.263 µM | IC50 [11] 0.209 µM
